Results taken from PubChem BioAssay (NCI).
The panel holds about 83,000 compounds, 20% with a hit somewhere; the sample as a whole holds those more often.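 How to read the values: 0–100, growth inhibition (40 = 60% inhibited); 0, no net growth; -100 to 0, cell death (-40 = 40% of starting cells died; -100 = all dead).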 The source made the active and inactive calls. The calls were made as follows: active = growth percent below 10; inactive = the rest.

Legend:
Assay in all cases: NCI-60 one-dose screen, 48 h (100 = growth as untreated, 0 = no growth, -100 = all killed)
Settings in all cases: 10 µM unless noted
HCT-15 colon = tested on: HCT-15 colon
HT29 colon = tested on: HT29 colon
SNB-75 CNS = tested on: SNB-75 CNS
SNB-19 CNS = tested on: SNB-19 CNS
U251 CNS = tested on: U251 CNS
PC-3 prostate = tested on: PC-3 prostate
SK-MEL-5 melanoma = tested on: SK-MEL-5 melanoma
UACC-62 melanoma = tested on: UACC-62 melanoma
LOX IMVI melanoma = tested on: LOX IMVI melanoma
SK-MEL-28 melanoma = tested on: SK-MEL-28 melanoma
SK-MEL-2 melanoma = tested on: SK-MEL-2 melanoma
EKVX NSCLC = tested on: EKVX NSCLC
SN12C renal = tested on: SN12C renal
UO-31 renal = tested on: UO-31 renal
TK-10 renal = tested on: TK-10 renal
ACHN renal = tested on: ACHN renal
CAKI-1 renal = tested on: CAKI-1 renal
A498 renal = tested on: A498 renal
CCRF-CEM leukemia = tested on: CCRF-CEM leukemia
MOLT-4 leukemia = tested on: MOLT-4 leukemia

Measured: growth

C=CCn1c(SCC(=O)Nc2ccc(C(=O)/C=C/c3ccc(C)cc3)cc2)nnc1-c1c[nH]c2ccccc12
inactive: HCT-15 colon 71.5% | HT29 colon 101% | SNB-75 CNS 97.4% | SNB-19 CNS 87.5% | U251 CNS 92.2% | PC-3 prostate 66.5% | SK-MEL-5 melanoma 69.2% | UACC-62 melanoma 67.9% | LOX IMVI melanoma 20.9% | SK-MEL-28 melanoma 96% | SK-MEL-2 melanoma 97.3% | EKVX NSCLC 61.9% | SN12C renal 83.6% | UO-31 renal 54.2% | TK-10 renal 114% | ACHN renal 83.4% | CAKI-1 renal 85.4% | A498 renal 95.1% | CCRF-CEM leukemia 83.1% | MOLT-4 leukemia 60.7%

O=C1C(c2ccccc2)=C(N2CCc3ccccc32)OC1(Cl)Cl
active: UO-31 renal -23.6% | ACHN renal -63.8% | CAKI-1 renal 4.78% | CCRF-CEM leukemia -17.8% | MOLT-4 leukemia 0.0776%
inactive: HCT-15 colon 21.1% | HT29 colon 37.4% | SNB-75 CNS 74.3% | SNB-19 CNS 84.9% | U251 CNS 85.8% | PC-3 prostate 69.5% | SK-MEL-5 melanoma 99.8% | UACC-62 melanoma 81.4% | LOX IMVI melanoma 56.7% | SK-MEL-28 melanoma 31.8% | SK-MEL-2 melanoma 92.2% | EKVX NSCLC 76.3% | SN12C renal 77.5% | TK-10 renal 27.6% | A498 renal 69.2%

O=C(c1ccc(O)cc1)[C@@H]1CN[C@@]2(C(=O)Nc3ccccc32)[C@H]1c1ccc(F)cc1
inactive: HCT-15 colon 94.8% | HT29 colon 110% | SNB-75 CNS 103% | SNB-19 CNS 92.8% | U251 CNS 102% | PC-3 prostate 88.8% | SK-MEL-5 melanoma 101% | UACC-62 melanoma 86% | LOX IMVI melanoma 110% | SK-MEL-28 melanoma 105% | SK-MEL-2 melanoma 104% | EKVX NSCLC 91.9% | SN12C renal 98.6% | UO-31 renal 77.3% | TK-10 renal 123% | ACHN renal 94.5% | CAKI-1 renal 106% | A498 renal 112% | CCRF-CEM leukemia 99.2% | MOLT-4 leukemia 90.5%

CCOC(=O)c1c(NC(=O)c2ccccc2C(F)(F)F)sc2c1CCC(=O)C2
inactive: HCT-15 colon 10.5% | HT29 colon 75.4% | SNB-75 CNS 65.4% | SNB-19 CNS 18.6% | U251 CNS 17.5% | PC-3 prostate 14.6% | UACC-62 melanoma 13% | SK-MEL-28 melanoma 80.1% | SK-MEL-2 melanoma 91.2% | EKVX NSCLC 32.2% | SN12C renal 25.8% | TK-10 renal 91.1% | CAKI-1 renal 21.1% | A498 renal 85.2% | CCRF-CEM leukemia 10.3% | MOLT-4 leukemia 94.2%
active: SK-MEL-5 melanoma -50.3% | LOX IMVI melanoma 3.5% | UO-31 renal -1.08% | ACHN renal 6.88%

CCCCCc1ccc(S(=O)(=O)Nc2cc(-c3csc(NC(=O)CN4CCN(C)CC4)n3)ccc2OC)cc1
inactive: SNB-75 CNS 91.2% | PC-3 prostate 23.2% | SK-MEL-2 melanoma 73.6% | EKVX NSCLC 63.4% | SN12C renal 11.8% | TK-10 renal 103% | A498 renal 75.2%
active: HCT-15 colon -58.9% | HT29 colon -31.1% | SNB-19 CNS 6.64% | U251 CNS -18.2% | SK-MEL-5 melanoma -93.5% | UACC-62 melanoma -58.5% | LOX IMVI melanoma -94% | SK-MEL-28 melanoma -69.4% | UO-31 renal -92.7% | ACHN renal 3.55% | CAKI-1 renal -15.5% | CCRF-CEM leukemia 2.18% | MOLT-4 leukemia -5.31%

Cc1ccc(-c2cc3nc(C(Cl)Cl)nc(C)n3n2)cc1
inactive: HCT-15 colon 109% | HT29 colon 104% | SNB-75 CNS 129% | SNB-19 CNS 104% | U251 CNS 108% | PC-3 prostate 98.1% | SK-MEL-5 melanoma 98.2% | UACC-62 melanoma 99.6% | LOX IMVI melanoma 96.8% | SK-MEL-28 melanoma 105% | SK-MEL-2 melanoma 110% | EKVX NSCLC 92.3% | SN12C renal 113% | UO-31 renal 80.9% | TK-10 renal 166% | ACHN renal 87.4% | CAKI-1 renal 96.4% | A498 renal 132% | CCRF-CEM leukemia 98.4% | MOLT-4 leukemia 103%

CC(C)C[C@@H]1N[C@@]2(C(=O)Nc3ccccc32)[C@@H](c2ccc(F)cc2)[C@@H]1C(=O)c1ccc(O)cc1
inactive: HCT-15 colon 93% | HT29 colon 105% | SNB-75 CNS 96.8% | SNB-19 CNS 95.1% | U251 CNS 97.1% | PC-3 prostate 63.6% | SK-MEL-5 melanoma 93.5% | UACC-62 melanoma 69% | LOX IMVI melanoma 92.4% | SK-MEL-28 melanoma 103% | SK-MEL-2 melanoma 102% | EKVX NSCLC 79.9% | SN12C renal 96.5% | UO-31 renal 58.3% | TK-10 renal 120% | ACHN renal 80.1% | CAKI-1 renal 67.3% | A498 renal 94.5% | CCRF-CEM leukemia 85% | MOLT-4 leukemia 77.5%

C=C(C=O)[C@@H]1CC[C@]2(C)[C@H](CC=C3[C@H]4[C@@H](C)[C@H](C)CC[C@]4(C(=O)OC)CC[C@]32C)[C@@]1(C)CCC#N
inactive: SNB-75 CNS 67.6% | SNB-19 CNS 25.2% | EKVX NSCLC 15.2% | SN12C renal 12.9% | TK-10 renal 35.7% | A498 renal 81.1% | CCRF-CEM leukemia 10.7%
active: HCT-15 colon -55% | HT29 colon -37.4% | U251 CNS 5.57% | PC-3 prostate 9.4% | SK-MEL-5 melanoma -98% | UACC-62 melanoma -31.9% | LOX IMVI melanoma -86.1% | SK-MEL-28 melanoma -39.4% | SK-MEL-2 melanoma -27.6% | UO-31 renal -83.5% | ACHN renal -71.9% | CAKI-1 renal 3.89% | MOLT-4 leukemia 1.4%

NC(N)=Nc1ccc(Nc2cccc(Nc3ccc(Cl)c(C(F)(F)F)c3)c2)cn1
active: SNB-19 CNS 4.1% | U251 CNS -43.2% | PC-3 prostate -24.9% | CCRF-CEM leukemia 5.61%
inactive: HCT-15 colon 68.4% | HT29 colon 29.8% | SNB-75 CNS 45.6% | SK-MEL-5 melanoma 34.5% | UACC-62 melanoma 24.5% | LOX IMVI melanoma 13.8% | SK-MEL-28 melanoma 40.3% | SK-MEL-2 melanoma 53.7% | EKVX NSCLC 43.1% | SN12C renal 13.3% | UO-31 renal 82.3% | TK-10 renal 98% | ACHN renal 78.1% | CAKI-1 renal 41.6% | A498 renal 58.8% | MOLT-4 leukemia 12.8%

COc1ccccc1N1CCN(C2=CC(=O)C(C)=C(C)C2=O)CC1
inactive: HCT-15 colon 100% | HT29 colon 104% | SNB-75 CNS 102% | SNB-19 CNS 104% | U251 CNS 98.1% | PC-3 prostate 95.9% | SK-MEL-5 melanoma 99.4% | UACC-62 melanoma 99.5% | LOX IMVI melanoma 94.8% | SK-MEL-28 melanoma 119% | SK-MEL-2 melanoma 101% | EKVX NSCLC 101% | SN12C renal 104% | UO-31 renal 93.7% | TK-10 renal 116% | ACHN renal 110% | CAKI-1 renal 104% | A498 renal 86.3% | CCRF-CEM leukemia 101% | MOLT-4 leukemia 93.3%

CNC(=O)c1cc(N2CCc3cc(NC(=O)Nc4ccc(Cl)c(C(F)(F)F)c4)ccc32)ccn1
inactive: HCT-15 colon 28% | HT29 colon 61.2% | SNB-75 CNS 93.3% | SNB-19 CNS 61.4% | U251 CNS 52.4% | PC-3 prostate 29% | SK-MEL-5 melanoma 46.6% | UACC-62 melanoma 51.8% | LOX IMVI melanoma 64.7% | SK-MEL-28 melanoma 66.9% | SK-MEL-2 melanoma 88.5% | EKVX NSCLC 55.1% | SN12C renal 65.2% | UO-31 renal 68.4% | TK-10 renal 86.6% | ACHN renal 38.1% | CAKI-1 renal 53.9% | A498 renal 80.3% | CCRF-CEM leukemia 48.4% | MOLT-4 leukemia 35.6%

CN(C)CCCOc1ccc2c(c1)CN(C(=O)c1cc(C(=O)N3Cc4cccc(F)c4C3)ccc1O)C2
inactive: HCT-15 colon 88.5% | HT29 colon 106% | SNB-75 CNS 95% | SNB-19 CNS 101% | U251 CNS 98.4% | PC-3 prostate 102% | SK-MEL-5 melanoma 98.2% | UACC-62 melanoma 96.3% | LOX IMVI melanoma 91.8% | SK-MEL-28 melanoma 104% | SK-MEL-2 melanoma 117% | EKVX NSCLC 103% | SN12C renal 99.4% | UO-31 renal 95.3% | TK-10 renal 122% | ACHN renal 106% | CAKI-1 renal 95.8% | A498 renal 97.1% | CCRF-CEM leukemia 98.1% | MOLT-4 leukemia 97.5%

ClC(Cl)c1nc(-c2ccco2)n2nc(-c3ccccc3)cc2n1
active: HT29 colon 0.803% | SNB-19 CNS 8.35% | U251 CNS -0.0523% | PC-3 prostate 1.66% | EKVX NSCLC 4.01% | ACHN renal -23.9% | CAKI-1 renal -19.1% | A498 renal -7.32%
inactive: HCT-15 colon 12.8% | SNB-75 CNS 88.5% | SK-MEL-5 melanoma 98.1% | UACC-62 melanoma 40.7% | LOX IMVI melanoma 98.2% | SK-MEL-28 melanoma 12.4% | SK-MEL-2 melanoma 89.6% | SN12C renal 66.5% | UO-31 renal 35.3% | TK-10 renal 20.3% | CCRF-CEM leukemia 89.8% | MOLT-4 leukemia 66.6%

Cn1cc(-c2nnc(N)nc2-c2c[nH]c3ccc(F)cc23)c2cc(F)ccc21
inactive: HCT-15 colon 62% | HT29 colon 73.8% | SNB-75 CNS 100% | SNB-19 CNS 75.8% | U251 CNS 70.6% | PC-3 prostate 72.2% | SK-MEL-5 melanoma 96.8% | UACC-62 melanoma 73.8% | LOX IMVI melanoma 65.4% | SK-MEL-28 melanoma 94.4% | SK-MEL-2 melanoma 97.1% | EKVX NSCLC 89.1% | SN12C renal 81.3% | UO-31 renal 57.1% | TK-10 renal 121% | ACHN renal 47.7% | CAKI-1 renal 76.4% | A498 renal 86.3% | CCRF-CEM leukemia 39.4% | MOLT-4 leukemia 23.5%
